Experimental data from PubChem BioAssay AID1259418 (Broad Institute, 2018).
In all, about 3,400 compounds went through this assay and about 840 (25%) were called active. Not shown: some 11% with an inconclusive outcome.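 The calls were made as follows: active = fitted half-maximal concentration of signal decrease at or below twice the sample's top tested concentration; inconclusive = flat curve between -70 and -30 percent, or poor fit; inactive = flat within 30 percent, signal rise, or potency above limit.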 Only a sample is shown. Measured potencies and affinities stand elsewhere.

Experiment: T. gondii growth inhibition with IFN-gamma, dose response, cell-based, ME49Luc, HeLa, luciferase, 72 h (AID 1259418)
Settings: T. gondii ME49Luc in IFN-y HeLa, active compounds read low, -100% = high-dose IFN-γ control wells; at 19.5 µM unless noted
For `O=C(c1ccc(F)cc1)N1c2ccccc2Sc2ccc(C(F)(F)F)cc21`, the max activity was -23.5% [at 0.08 µM] (inactive). For `Cc1ccc(-c2cc(C(=O)Nc3ccc4c(c3)CCC(=O)N4)c3ccccc3n2)cc1C`, the max activity was 6.1% [at 1.35 µM] (inactive). For `CCc1onc(C)c1C1CCCN1Cc1cn(CC(=O)OC)c2ccc(OC)cc12` (centres undefined), the max activity was 13.3% [at 5 µM] (inactive). With `COc1ccc(-c2nc3c(s2)CN(C(=O)Nc2ccc(C)cc2Cl)CC3)cc1` the max activity was 78.4% (inactive). For `O=C(c1cnccn1)N1CC(=O)N2[C@H](C1)[C@@H](c1ccc(-c3cccc(F)c3)cc1)[C@@H]2CO`, the max activity was 6.32% (inactive). In the case of `O=C(c1cnccn1)N1CC(=O)N2[C@H](CO)[C@H](c3ccc(-c4cccc(F)c4)cc3)[C@@H]2C1`, the max activity was 25.7% (inactive). For `O=C(Nc1ccc(F)cc1)N1CC(=O)N2[C@@H](CO)[C@@H](c3ccc(C4=CCCC4)cc3)[C@@H]2C1`, the max activity was 25.4% [at 10 µM] (inactive). For `CCOc1ccccc1-c1noc(-c2nnn(Cc3nc(-c4ccc(OC)cc4)oc3C)c2C)n1`, the max activity was 9.41% [at 1.35 µM] (inactive). With `COC(=O)c1ccccc1NC(=O)Nc1ccc(-c2nc(-c3ccc(C)cc3C)co2)cc1` the max activity was 13.8% [at 0.16 µM] (inactive). In the case of `CSCc1noc(CN2CCCC3(C2)CN(C)C(=O)O3)n1` (centres undefined), the max activity was 41.2% (inactive). With `COc1cc(OC)cc(-c2noc(-c3nnn(Cc4nc(-c5ccccc5OC)oc4C)c3C)n2)c1` the max activity was 6.32% [at 0.68 µM] (inactive). With `CCOc1ccc(-c2nc(CN3CCN(C(=O)Nc4ccc(C)c(F)c4)CC3)c(C)o2)cc1` the max activity was 15% (inactive). In the case of `CCOc1ccc(-c2nc(CN3CCN(C(=O)Nc4ccc(C)c(C)c4)CC3)c(C)o2)cc1`, the max activity was 14.4% [at 0.35 µM] (inactive). For `Cc1ccc(-c2nc(CN3CCN(C(=O)Nc4cc(C)cc(C)c4)CC3)c(C)o2)cc1`, the max activity was 9.49% [at 2.6 µM] (inactive). In the case of `Cc1ccc(-c2nc(CN3CCN(C(=O)Nc4cc(Cl)ccc4C)CC3)c(C)o2)cc1`, the max activity was 11.2% [at 10 µM] (inactive). With `CCOC(=O)CSC1=Nc2ccccc2C2=NC(CCC(=O)NCc3ccccc3OC)C(=O)N12` (centres undefined) the max activity was 28.4% [at 1.35 µM] (inactive). For `CC(C)N1CCC2(CC1)CC(COCC1CC1)N(c1ncccn1)C2` (centres undefined), the max activity was 22.4% (inactive). For `O=C(CCC1CCCC1)N1CCC2(CC1)Nc1cc(F)ccc1-n1cccc12`, the max activity was 4.37% (inactive). For `CC(C)[C@H](CO)Nc1nc(Nc2ccc(C(=O)O)c(Cl)c2)c2ncn(C(C)C)c2n1`, the max activity was 10.1% [at 10 µM] (inactive). In the case of `Cc1nc(-c2ccc(F)cc2)sc1-c1ccc(SCc2ccc(Br)cc2)nn1`, the max activity was 10.9% [at 1.35 µM] (inactive). With `COCC(=O)N1CCC2(CC1)Nc1ccc(C)c(C)c1-n1cccc12` the max activity was 4.86% [at 10 µM] (inactive). For `CCc1nc(OCC(=O)Nc2ccc(Cl)c(C(F)(F)F)c2)c2ccccc2n1`, the max activity was 33.2% [at 2.6 µM] (inactive). With `CN(C)CCN1CCOCC2(CCCN(C(=O)c3ccc4cc[nH]c4c3)C2)C1` (centres undefined) the max activity was 32.3% (inactive). For `Cc1cc(N2CCOCC2)nc2ccc(NC(=O)c3cc4ccccc4[nH]3)cc12`, the max activity was 9.53% [at 0.16 µM] (inactive). With `COc1ccc(NC(=O)N2CCN(Cc3nc(-c4ccccc4C)oc3C)CC2)cc1` the max activity was 6.09% [at 0.16 µM] (inactive). With `O=C(NC1CCC12CCN(Cc1ccoc1)CC2)c1cnccn1` (centres undefined) the max activity was 54.2% (inactive). With `Cc1cc(C)c2c(=O)n(Cc3nc(-c4ccccc4)oc3C)c(=O)n(-c3ccccc3)c2n1` the max activity was 11.1% [at 0.35 µM] (inactive). With `Cc1cc(C)c2c(=O)n(Cc3nc(-c4ccc(Cl)cc4)oc3C)c(=O)n(-c3ccccc3)c2n1` the max activity was -16.5% (inactive). With `O=C(NC1CCCC1)[C@H]1[C@H](CO)[C@H]2Cn3c(ccc(C4=CCCCC4)c3=O)[C@@H]1N2CC1CC1` the max activity was 28.5% [at 10 µM] (inactive). With `COc1ccccc1-c1nc(CSc2nc3c(c(=O)[nH]2)CN(Cc2ccccc2)CC3)c(C)o1` the max activity was 31.5% (inactive). In the case of `COCC1CN(C(=O)Cc2ccsc2)Cc2nccn2C1` (centres undefined), the max activity was 35.1% (inactive). With `CCCCc1ccc(Nc2ncnc3c2cnn3-c2cccc(C)c2)cc1` the max activity was 13.1% [at 5 µM] (inactive). With `Cc1ccc(-n2ncc3c(NC(C)(C)C)ncnc32)c(C)c1` the max activity was 53.9% (inactive). For `COCCCNc1ncnc2c1cnn2-c1ccc(C)cc1C`, the max activity was 11.9% [at 0.16 µM] (inactive). In the case of `Cc1ccc(Nc2ncnc3c2cnn3-c2ccc(C)cc2C)cc1`, the max activity was 16.5% [at 1.35 µM] (inactive). In the case of `CCOc1ccc(-c2nc3c(s2)CN(C(=O)Nc2ccccc2CC)CC3)cc1`, the max activity was 124% (inactive). With `Cc1oc(-c2cccc(Cl)c2)nc1CN1CCc2c(sc3c2CCCC3)C1c1ccccc1` (centres undefined) the max activity was 20.4% (inactive). For `COc1ccc(N2CC(NC(=O)C(=O)c3c(C)[nH]c4ccccc34)CC2=O)cc1` (centres undefined), the max activity was 15.6% [at 2.6 µM] (inactive). With `COc1ccc(CC(=O)N2CCC[C@@H]2C(=O)NCCc2csc(-c3ccccc3)n2)cc1Cl` the max activity was 18.7% [at 5 µM] (inactive). With `Cc1nc(-c2ccc(F)cc2)sc1-c1ccc(SCc2cccc(F)c2)nn1` the max activity was 25.1% (inactive). For `CC(C)c1ccc(S(=O)(=O)N2CCC3(CC2)NCCN=C3NCc2cccc(F)c2)cc1`, the max activity was -18.4% (inactive). In the case of `CC(C)c1ccc(S(=O)(=O)N2CCC3(CC2)NCCN=C3NCc2ccccc2)cc1`, the max activity was -31.9% (inactive). In the case of `COc1ccc(C2=NC3(CCN(CC(=O)Nc4ccccc4F)CC3)NC2=O)cc1`, the max activity was -25.6% [at 0.35 µM] (inactive). With `Cn1nnc2c(NCCc3c[nH]c4ccccc34)ncnc21` the max activity was 6.96% [at 0.35 µM] (inactive). With `CCc1c(C)sc2c1CCN(Cc1nc(-c3ccc(OC)cc3)oc1C)C2c1ccccc1` (centres undefined) the max activity was 15.1% [at 5 µM] (inactive). In the case of `N#Cc1cccc(-c2ccc(C3[C@@H]4CN(C(=O)Nc5ccc(C(F)(F)F)cc5)C[C@H]3N4)cc2)c1` (some centres undefined), the max activity was 16.9% [at 10 µM] (inactive). For `Clc1cccc(CSc2nc(NC3CCCCC3)c3ccccc3n2)c1`, the max activity was 11% [at 10 µM] (inactive). With `CCc1onc(C)c1C1CCCN1Cc1cn(C)c2ccc(OC)cc12` (centres undefined) the max activity was 9.05% [at 0.68 µM] (inactive). With `CCc1ccc(CNc2nc(-c3ccc(Cl)cc3)nc3ccccc23)cc1` the max activity was 24.5% (inactive). For `COc1ccc(-c2nc(NCc3ccc4c(c3)OCO4)c3ccccc3n2)cc1`, the max activity was -12% [at 1.35 µM] (inactive). For `Fc1ccc(CNc2nc(-c3ccc(Cl)cc3)nc3ccccc23)cc1`, the max activity was 7.26% (inactive). With `COc1ccc(-c2nc(NCCc3ccc(C)cc3)c3ccccc3n2)cc1` the max activity was 14.1% [at 0.16 µM] (inactive). With `COc1ccc(-c2nc(NCCc3ccc(Cl)cc3)c3ccccc3n2)cc1` the max activity was 25.9% [at 0.16 µM] (inactive). For `COc1ccc(-c2nc(NCc3ccc(Cl)cc3)c3ccccc3n2)cc1`, the max activity was -9.43% [at 0.35 µM] (inactive). In the case of `CCC(C(=O)N1CSC[C@@H]1C(=O)NCCc1csc(-c2ccccc2)n1)c1ccccc1` (some centres undefined), the max activity was 16.6% [at 5 µM] (inactive). For `COc1cccc(-c2nc3c(s2)CN(C(=O)Nc2ccccc2C)CC3)c1`, the max activity was 59.1% (inactive). In the case of `CCCCOCCOCCOCc1cc2c(cc1CCC)OCO2`, the max activity was 17.6% (inactive). With `COc1ccc(-c2nc(Nc3cccc(C)c3)c3ccccc3n2)cc1` the max activity was -18.2% [at 0.16 µM] (inactive). For `CCc1nc(OCC(=O)NCc2ccc(OC)cc2)c2ccccc2n1`, the max activity was 25.3% (inactive). In the case of `C/C=C/c1ccc([C@H]2[C@H](CO)N3C(=O)CN(C(=O)NC4CCCCC4)C[C@@H]23)cc1`, the max activity was 19.7% (inactive). With `O=C(Cc1cccnc1)N1CC(=O)N2[C@H](CO)[C@H](c3ccc(/C=C/c4ccccc4)cc3)[C@@H]2C1` the max activity was 20.1% [at 10 µM] (inactive). With `O=C(Cc1cccnc1)N1CC(=O)N2[C@H](CO)[C@@H](c3ccc(/C=C/c4ccccc4)cc3)[C@H]2C1` the max activity was 9.82% [at 10 µM] (inactive). In the case of `CC(C)C#Cc1ccc([C@@H]2[C@@H](CO)N3C(=O)CN(C(=O)NC4CCCC4)C[C@H]23)cc1`, the max activity was 19% [at 10 µM] (inactive). For `CCc1ccc2c(c1)cc(S(=O)(=O)c1ccccc1)c(=O)n2CC(=O)NCCC1=CCCCC1`, the max activity was -4.67% [at 2.6 µM] (inactive). With `Cc1nc(OCC(=O)NCc2ccc(F)cc2)c2ccccc2n1` the max activity was 25% [at 10 µM] (inactive). For `CCc1nc(OCC(=O)Nc2ccc(OC)cc2)c2ccccc2n1`, the max activity was -14.2% (inactive). For `CC(=O)N1CCN(C(C)C)C(c2nnc3ccc(C(=O)N4CCCC4)cn23)C1` (centres undefined), the max activity was 43.3% (inactive). With `COCC(=O)N1CC(=O)N2[C@H](CO)[C@@H](c3ccc(-c4ccccc4F)cc3)[C@H]2C1` the max activity was 43.4% (inactive). In the case of `COc1ccc(-c2ccc([C@@H]3[C@@H](CO)N4C(=O)CN(Cc5ccccc5)C[C@H]34)cc2)cc1`, the max activity was 18% [at 10 µM] (inactive). For `COCC(=O)N1CC(=O)N2[C@H](CO)[C@@H](c3ccc(-c4ccncc4)cc3)[C@H]2C1`, the max activity was 45.2% (inactive). In the case of `COc1ccc(-c2ccc([C@@H]3[C@@H](CO)N4C(=O)CN(Cc5ccccc5)C[C@@H]34)cc2)cc1`, the max activity was 9.38% [at 5 µM] (inactive). In the case of `Cc1ccc(CNC(=O)Cn2c(=O)c(S(=O)(=O)c3ccccc3)cc3ccccc32)cc1`, the max activity was 11% [at 0.16 µM] (inactive). With `Cc1ccc2[nH]c(C(=O)N3CCN(c4ccccn4)CC3)c(NC(=O)c3ccc(Cl)cc3)c2c1` the max activity was 30.8% [at 10 µM] (inactive). In the case of `COCC(=O)Nc1ccc(-c2nc(-c3ccc(C)cc3C)co2)cc1`, the max activity was 13.9% [at 0.16 µM] (inactive).
